# Screen size: about 6,200 compounds; about 2,900 (47%) were called active. So high a share suggests a set chosen from earlier hits. The list shows a part of the results. Unmarked numbers belong to inactive results. No stated cut-off is given here; in the data, active means inhibition above about 50%; inactive means the rest.
# Assay: Mycobacterium tuberculosis growth inhibition, primary screen (AID 1259343)
# Details: inhibition: at 10 µM, hits give high values; outcome: 10 uM
row,SMILES,inhibition
1,O=C(OCC(=O)N1CCN(c2ccc(F)cc2)CC1)c1ccc(O)cc1,87.3% (active)
2,O=C(NCc1ccc(OC(F)F)cc1)c1cnccn1,85.3% (active)
3,Nc1ncc([N+](=O)[O-])c(Sc2nc3ccccc3s2)n1,-52.4%
4,CC(C)=CCc1c(O)ccc(C(=O)Cc2ccccc2)c1O,59.8% (active)
5,CCCc1cnc(-c2ccc(C)c3ncccc23)nc1,8.84%
6,CCCc1cc(=O)n2[nH]cc(-c3ccccc3)c2n1,11.4%
7,Cc1ccc(C)c2c3c([nH]c12)-c1nonc1CC3,34.5%
8,O=[N+]([O-])c1ccccc1NN=C1CCCCc2ccccc21,5.1%
9,CN(CC(O)COCc1ccc2c(c1)OCO2)c1ncc(C(F)(F)F)cc1Cl (stereo not given),78% (active)
10,O=c1[nH]n(-c2ccc([N+](=O)[O-])cc2)c(=O)c2ccccc12,90% (active)
11,Cc1cc(=O)[nH]c(-n2nc(C3CC3)cc2NC(=O)c2c(F)cccc2F)n1,99.2% (active)
12,O=C(NCC(=O)N1CCN(Cc2ccc(OC(F)(F)F)cc2)CC1)c1ccco1,94.3% (active)
13,Nc1ccc(Oc2cc(N)cc(Oc3ccccc3)c2)cc1,-36.6%
14,O=C(Nc1cccc2cnccc12)OCC(F)(F)F,72.3% (active)
15,COC(=O)c1ccc(-c2noc(CN3CCC(C(O)Cc4ccccc4)CC3)n2)cc1 (stereo not given),14.8%
16,O=C(Cc1cccs1)N1CCC(c2nc(-c3ccc(C(F)(F)F)cc3)no2)CC1,67.2% (active)
17,CCOC(=O)N1CCN(S(=O)(=O)CCCOc2ccc3c(c2)OCO3)CC1,32.5%
18,N#Cc1cccc(CN2CCN3C(C(=O)Nc4ccc(-n5cccc5)cc4)=COC3=NC2=O)c1,29.2%
19,O=P1(Nc2ccc(-c3ccccc3)cc2)C=C(c2ccccc2)OC(c2ccccc2)=C1,98.4% (active)
20,COc1cccc(CNc2nccn(-c3cccc(Cl)c3)c2=O)c1,13.4%
21,[O-]/[N+](Cc1ccccc1)=N/OCc1ccccc1,83.2% (active)
22,COC(=O)c1ccc(Cn2ncc(Cl)c(Cl)c2=O)o1,75.5% (active)
23,O=S(=O)(/C=C/c1ccccc1)NC12CC3CC(CC(C3)C1)C2,-12.7%
24,C=CCN=c1scc(-c2ccc(OC(F)F)cc2)n1N=Cc1ccc[nH]1,46.4%
25,Cc1cc(NC(=O)CN2CCOC(C)C2)ccc1Br (stereo not given),16.5%

row,SMILES,inhibition
1,COc1ccc(CC(=O)Nc2cc(-c3cccs3)nn2-c2nc(C)cc(=O)[nH]2)cc1,99.4% (active)
2,O=[N+]([O-])c1cc(S(=O)(=O)Nc2cc(Cl)ccc2F)ccc1F,47.3%
3,CN=c1scc(-c2ccc(OC(F)F)cc2)n1N=Cc1cccc(O)c1O,98.9% (active)
4,N#Cc1ccc(NC(=O)NCc2cccs2)cc1Cl,48.4%
5,O=S(=O)(NCc1ccc2c(c1)OCO2)c1ccc(F)c(C(F)(F)F)c1,26.9%
6,CC(C)Nc1nc(-c2ccc(Br)s2)cs1,17.8%
7,Cc1oc(C)c(C(=O)NC(C)Cc2ccc(Cl)cc2)c1C (stereo not given),42.4%
8,O=C(CC1CCCO1)NCc1cccc(OCc2ccccc2)c1 (stereo not given),39.5%
9,COc1ccc(-n2cc(-c3ccccc3)c3c(NCC(OC)OC)ncnc32)cc1,19.7%
10,Clc1ccc(Sc2ncccn2)cc1,2.73%
11,CS(=O)(=O)Nc1ccc([N+](=O)[O-])cc1Oc1ccccc1,24.9%
12,COc1ccc(Cl)cc1C(=O)Nc1cc(C2CC2)nn1-c1nc(C)cc(=O)[nH]1,99.9% (active)
13,CC(=O)Oc1cccc2c1C(=O)c1c(OC(C)=O)cc(C(=O)O)cc1C2=O,77.5% (active)
14,Nc1cc(S(=O)(=O)Nc2ccc(Cl)cc2)ccc1Cl,89.1% (active)
15,COC(=O)c1cc(C)nc(N(C)C)c1C(=O)OC,-14.7%
16,CCc1nnc(NS(=O)(=O)c2ccccc2Cl)s1,80.2% (active)
17,COCc1ccc(C(=O)NC2C3CC4CC(C3)CC2C4)cc1 (stereo not given),75.8% (active)
18,Cc1cc(-c2nc3cccnc3s2)ccc1NS(=O)(=O)c1ccc(F)cc1F,74.7% (active)
19,Oc1ccc(Nc2nc(N3CCCC3)c3ccccc3n2)cc1,83.1% (active)
20,Cc1cc(C)n(CC(O)COc2ccc(C(C)(C)C)cc2)n1 (stereo not given),44.2%
21,Cn1ncc(NCc2ccc(-c3ccc4c(c3)CCO4)cc2)c(Cl)c1=O,68.8% (active)
22,O=C(CCl)Nc1ncc(Cc2ccccc2Cl)s1,92.7% (active)
23,Cc1ccc(-n2cc(CNCCc3ncc(C)[nH]3)c(-c3ccc(F)cc3)n2)cc1,93% (active)
24,COC(=O)c1ccc(CSc2ncnc3c2nnn3Cc2ccccc2)o1,26.9%
25,Clc1cccc(OCOCOc2cccc(Cl)c2)c1,1.77%

row,SMILES,inhibition
1,CC(=O)/C(=N/Nc1ccccc1[N+](=O)[O-])Oc1ccc(Br)cc1,-28.4%
2,CC(C)NC(=O)CSc1nnc(Nc2ccccc2Cl)s1,78.8% (active)
3,Cc1cccc(-c2ccc(NC(=O)C3CCN(C(=O)CCc4cnn(C)c4)CC3)cc2)c1,87.8% (active)
4,COc1ccc2c(CC(=O)Nc3nc(CN4CCCCC4)cs3)coc2c1,26.5%
5,Clc1ccccc1CSc1ncnc2c1nnn2Cc1ccccc1,-14.6%
6,COC(=O)c1ccc(CN(Cc2ccco2)Cc2ccc(C)s2)o1,73.9% (active)
7,CC(Oc1ccc(-n2cnc(-c3ccccc3)c2)cc1)C(N)=O (stereo not given),43.6%
8,Cc1ccc(OCc2cc(C(=O)NCCc3ccc(C(F)(F)F)cc3)no2)cn1,68.3% (active)
9,Fc1ccccc1N1CCN(Cc2nc(Cc3ccccc3Cl)no2)CC1,inactive
10,O=C(Nc1nnc(-c2ccc3c(c2)CCCC3)o1)c1ccc([N+](=O)[O-])s1,101% (active)
11,O=C(Nc1ccc(-c2nc3ccccc3o2)cc1)C1CCN(C(=O)C2CCCCO2)CC1 (stereo not given),34.5%
12,CC1(C)[C@H]2CC[C@@H](CNC(=O)c3cc(=O)n(-c4ccccc4)[nH]3)[C@@H]1C2,23.3%
13,c1ccc(-c2nc(-c3ccc4c(c3)OCO4)cs2)cc1,-16.4%
14,Cc1ccc(OCc2ccc(C(F)(F)F)cc2)c(CO)n1,59.9% (active)
15,COC(=O)c1cccc(NC(=O)N2CCN(CCCOC(c3ccc(Cl)cc3)c3ccc(Cl)cc3)CC2)c1,13.4%
16,NC(=O)C1CCN(c2nc3cc(C(F)(F)F)ccc3s2)C1 (stereo not given),34.5%
17,COc1ccccc1N1CCC(CNc2cncc(Cl)n2)C1 (stereo not given),85% (active)
18,O=C(Nc1ccc2ccccc2n1)C1CC2CCC1C2 (stereo not given),45.8%
19,CCCCCC(=O)NN=Cc1ccc([N+](=O)[O-])cc1,100% (active)
20,CC(C)Oc1ccc(CNC(=O)c2cc(Cl)ccc2F)cn1,-0.38%
21,CCC(=O)Nc1c(-c2cc(C)cc(C)c2)nc2cc(C)ccn12,5.69%
22,CC(C)C1(CNC(=O)c2ccc(Br)s2)CC1,95.1% (active)
23,Fc1ccc(N=c2scc(-c3ccc(OC(F)F)cc3)n2C2CC2)cc1,53.9% (active)
24,CC(C)(C)c1ccc(Cn2cnc([N+](=O)[O-])n2)cc1,65.2% (active)
25,CC(C)c1csc(C2CCN(C(=O)CCc3ccsc3)CC2)n1,83.6% (active)

row,SMILES,inhibition
1,NC(Cc1ccc(C(F)(F)F)cc1)c1csc(Nc2cnccn2)n1 (stereo not given),53% (active)
2,c1ccc(CCCCc2nn3c(C4CC4)nnc3s2)cc1,34.8%
3,O=C(Nc1nnc(C2=COCCO2)o1)c1cc(Cl)cc(Cl)c1,93.4% (active)
4,NC(Cc1ccc(C(F)(F)F)cc1)c1csc(Nc2ncccn2)n1 (stereo not given),29.2%
5,CC(C)CN(CC(=O)Nc1cc(C(C)(C)C)nn1-c1ccc(Cl)c(Cl)c1)C(=O)Nc1ccc(C(F)(F)F)cc1,38.3%
6,O=C(NNC(=O)c1cc(-c2ccccc2)no1)c1ccco1,96% (active)
7,O=C(CCC1CCN(C(=O)CCc2ccccc2)CC1)Nc1ccc2c(c1)OCCO2,0.33%
8,CN(CCOc1ccccc1)C(=O)c1cc(Br)c[nH]1,101% (active)
9,Cc1csc(Sc2ccc(NC(=O)C3CCC3)c(C)c2)n1,33.2%
10,CC(NS(=O)(=O)Cc1cccc(C(F)(F)F)c1)c1cccc(Br)c1 (stereo not given),25.3%
11,CN(Cc1ccc(Cl)cc1Cl)C(=O)C1CCN(c2ccccc2[N+](=O)[O-])CC1,45%
12,OC(C#CCC(O)c1ccccc1)c1ccccc1 (stereo not given),101% (active)
13,Cc1nc2cc(NC(=O)C3(C)CCc4c(C)c(O)c(C)c(C)c4O3)ccc2s1 (stereo not given),68.5% (active)
14,c1csc(-c2nnc(CON=C3c4ccccc4-c4ccccc43)o2)c1,26.7%
15,CCNc1nc(C(=O)N2CC3CCCC3C2)cs1 (stereo not given),27.6%
16,O=S(=O)(Nc1nc2ccccc2s1)c1ccccc1,57.6% (active)
17,FC(F)(F)c1ccc2c(c1)Oc1sc(Cl)cc1NC2=S,92% (active)
18,N#Cc1ccc(NC(=O)Cc2cccc(C(F)(F)F)c2)cc1Cl,8.71%
19,CC(=O)CSc1ncnc2sc3c(c12)CCC(C)C3 (stereo not given),2.69%
20,Fc1ccc(Cc2nc(CSc3c(F)c(F)cc(F)c3F)cs2)c(Cl)c1,50.2% (active)
21,Cc1ccc(C#N)cc1S(=O)(=O)Nc1nnc(C(C)C)s1,31.9%
22,COc1ccc(/C=C/C(=O)c2cc(O)ccc2O)cc1,97.6% (active)
23,O=C(NCc1cccc(COCc2ccco2)c1)c1ccccc1,14.8%
24,O=c1c(Cl)c(N2CCN(c3ccccc3)CC2)cnn1Cc1ccccc1Cl,17.9%
25,N#Cc1cccc(NN=C2CCN(c3ccc(F)cc3)CC2)c1,95.8% (active)
